# Several values for one entry are separate records, joined by “and”; a condition that tells them apart may be missing. Equal entries are not always repeated. Results filed as inconclusive are left out. Activity calls are given as the source filed them. Unless noted, the call rests on the fitted dose curve; in most records, active means well fitted curve in the direction sought with a large enough effect; inconclusive means small, poorly fitted or top-dose-only effect, or another doubt; inactive means no such curve, though single readings can be large; an effect the other way counts as inactive or inconclusive.
# Experiments:
# [1] = biological target: T1, Hexokinase-4 (Homo sapiens) + Glucokinase regulatory protein (Homo sapiens) (UniProt P35557+Q14397); assay: qHTS assay for inhibitors of recombinant human GCK-GKRP interaction: Diaphorase-coupled assay (AID 743205)
# Outline: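 A kinetic fluorescence read (Ex 525/Em 590 nm, every minute for 30 minutes) tracked resorufin from a G6PDH-diaphorase coupled GCK reaction. It contained 10 nM GST-GCK, 10 nM FLAG-GKRP, 5 mM glucose, 0.4 mM ATP in Hepes pH 7.6. Normalized to with/without-enzyme DMSO controls.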
# [2] = biological target: T1, Hexokinase-4 (Homo sapiens) + Glucokinase regulatory protein (Homo sapiens); assay: qHTS assay for inhibitors of recombinant human GCK-GKRP interaction: ADP-Glo assay (AID 743206);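 further: plate controls were DMSO plus enzyme for no effect and no enzyme for full effect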
# Outline: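 Pin-transferred compounds meet a 15 nM GST-GCK/15 nM FLAG-GKRP/2 uM S6P mix (dispense concentrations). ATP is then added to 0.4 mM final with 5 mM glucose, and the reaction runs 60 min at room temperature. ADP is quantified luminescently.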
# [3] = biological target: T1, Hexokinase-4 (Homo sapiens) + Glucokinase regulatory protein (Homo sapiens); assay: qHTS assay for inhibitors of recombinant human GCK-GKRP interaction: HTRF assay (AID 743207);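 further: 0% = DMSO with GCK present and -100% = DMSO wells lacking GCK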
# Outline: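 After 60 min equilibration at room temperature with anti-FLAG XL665 and anti-GST antibodies, FRET ratio (665/615 nm, excitation 320 nm) was read. Proteins: GST-GCK and FLAG-GKRP, each 5 nM, plus 2 uM S6P, pH 7.1 buffer; GCK-free wells define minimum signal.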
# [4] = qHTS Assay for Identifying Gametocytocidal Compounds (AID 743244); further: potency means the concentration at half of the fitted maximal effect;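 on max response: on the % scale 0 is the no-effect control and ±100 the full control effect; actives lower the fluorescent signal which means gametocytes are killed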; conditions: P. falciparum 3D7 stage III-V gametocytes, alamarBlue, 72 h; max response: stronger effect = lower value
# Outline: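 Viability read-out was resazurin reduction (alamarBlue, 24 h) measured at Ex 525/Em 598 nm. Beforehand, late-stage (III-V) 3D7 P. falciparum gametocytes at 20,000 cells/well were incubated with compound 72 h at 37C under 5% CO2.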
# [5] = qHTS profiling of the MIPE4 collection as inhibitors of Plasmodium falciparum (3D7) proliferation (AID 743344; call rule not given here;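 further: scaled between DMSO vehicle wells and 0.29 µM artemisinin as full inhibition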); conditions: P. falciparum 3D7 in erythrocytes, SYBR Green DNA fluorescence, 72 h; at 28.5 µM (top of the series) unless noted
# Outline: (§1)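 Parasite DNA was quantified by SYBR Green I fluorescence (ex 485, em 535 nm) after overnight lysis in saponin/Triton buffer at room temperature. Cultures at 0.3% parasitemia and 2.5% hematocrit were first exposed to compound for 72 h at 37 C; signals were normalised to artemisinin (0.29 uM) and vehicle wells.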
# [6] = qHTS profiling of the MIPE4 collection as inhibitors of Plasmodium falciparum (DD2) proliferation (AID 743345; call rule not given here); conditions: P. falciparum Dd2 in erythrocytes, SYBR Green DNA, 72 h; at 28.5 µM (top of the series) unless noted
# Outline: as §1
# [7] = qHTS profiling for inhibitors of Plasmodium falciparum (3D7) proliferation (AID 743322; call rule not given here;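 further: infected erythrocytes exposed to compound for 72 h before lysis; 100% = DMSO vehicle wells and 0% = 0.29 µM artemisinin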); conditions: P. falciparum 3D7 proliferation; at 28.7 µM (top of the series) unless noted
# Outline: as §1
# [8] = qHTS profiling for inhibitors of Plasmodium falciparum (HB3) proliferation (AID 743324); conditions: Plasmodium falciparum HB3 blood-stage proliferation; at 28.7 µM (top of the series) unless noted;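 further: 100% = DMSO vehicle wells and 0% = artemisinin-treated control wells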
# Outline: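 SYBR Green fluorescence (485 ex/535 em) of lysed cultures, incubated overnight at room temperature in the dark, quantifies parasite DNA. Infected erythrocytes at 0.3% parasitemia and 2.5% hematocrit were exposed 72 h; values normalized to DMSO and 0.29 uM artemisinin controls.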
# [9] = qHTS assay for cell viability of the p53RE-bla HCT-116 cell line (AID 743292); further: nearly all actives have a fitted effect of over 55% in size; further: potency means the concentration at half of the fitted maximal effect
# Outline: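 HCT-116 p53RE-bla cells seeded 4,000/well; 5 h at 37 C; compound (DMSO) added; 16 h at 37 C; CellTiter-Glo added, 30 min RT; luminescence read.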
# [10] = qHTS assay for cell viability of HEK293 cells (AID 743288); conditions: ATP luminescence (CellTiter-Glo), 18 h; max response: stronger effect = lower value; further: nearly all actives have a fitted effect of over 50% in size; further: potency means the concentration at half of the fitted maximal effect; on max response: on the % scale 0 is the no-effect control and ±100 the full control effect
# Outline: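 Readout is luciferase-coupled ATP content (CellTiter-Glo luminescence, 30 min room temperature) as a measure of metabolically competent cells. Parental HEK293 cells were plated 5 h or more before compound addition, then treated 18 h at 37 C.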
# T1 sequence (P35557 whole entry, looked up): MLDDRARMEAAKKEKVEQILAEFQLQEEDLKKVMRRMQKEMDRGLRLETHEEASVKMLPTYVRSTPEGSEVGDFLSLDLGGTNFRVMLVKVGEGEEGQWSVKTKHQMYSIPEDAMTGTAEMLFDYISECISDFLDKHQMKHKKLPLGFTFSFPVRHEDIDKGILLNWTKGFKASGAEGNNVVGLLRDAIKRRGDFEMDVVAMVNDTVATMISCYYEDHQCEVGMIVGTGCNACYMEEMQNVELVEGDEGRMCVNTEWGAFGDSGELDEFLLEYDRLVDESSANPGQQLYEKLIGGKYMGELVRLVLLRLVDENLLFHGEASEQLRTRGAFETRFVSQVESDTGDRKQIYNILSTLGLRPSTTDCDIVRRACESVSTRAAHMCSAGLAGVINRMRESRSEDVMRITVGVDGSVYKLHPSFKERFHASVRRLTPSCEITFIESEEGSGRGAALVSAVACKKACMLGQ
# T1 sequence (Q14397 whole entry, looked up): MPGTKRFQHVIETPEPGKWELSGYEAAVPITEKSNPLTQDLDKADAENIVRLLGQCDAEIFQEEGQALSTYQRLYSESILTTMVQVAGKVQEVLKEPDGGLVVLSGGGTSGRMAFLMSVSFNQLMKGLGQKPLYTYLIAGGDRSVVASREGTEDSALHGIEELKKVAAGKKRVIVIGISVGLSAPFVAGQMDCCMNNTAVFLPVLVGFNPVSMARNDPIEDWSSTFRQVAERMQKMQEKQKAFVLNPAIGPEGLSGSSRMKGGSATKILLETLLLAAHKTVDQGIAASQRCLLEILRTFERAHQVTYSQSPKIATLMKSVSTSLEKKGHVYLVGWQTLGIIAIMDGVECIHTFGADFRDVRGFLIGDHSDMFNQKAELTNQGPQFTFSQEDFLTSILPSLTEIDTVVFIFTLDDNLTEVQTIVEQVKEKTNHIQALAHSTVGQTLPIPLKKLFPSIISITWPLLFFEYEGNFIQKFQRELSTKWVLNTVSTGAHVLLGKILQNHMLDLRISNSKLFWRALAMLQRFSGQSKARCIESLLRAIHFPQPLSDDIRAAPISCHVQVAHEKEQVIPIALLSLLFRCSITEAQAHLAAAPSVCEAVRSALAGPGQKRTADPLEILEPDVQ
smiles,measurement,setting,value
O=C1c2ccccc2-c2n[nH]c3cccc1c23,outcome,[1],inactive
same,outcome,[2],inactive
same,outcome,[3],inactive
same,max response,[4],-3.57% (inactive) and 13.7% (inactive)
same,"parasite growth, % of DMSO control",[5],62.9%
same,"parasite growth remaining, % of DMSO control (lower = more inhibition)",[6],93%
Nc1ccn([C@@H]2O[C@H](CO)[C@@H](O)C2O)c(=O)n1 (stereo partly drawn),outcome,[1],inactive
same,outcome,[2],inactive
same,outcome,[3],inactive
same,max response,[4],0.0114% (inactive) and -8.34% (inactive)
same,"parasite growth, % of DMSO control",[5],89.3%
same,"parasite growth remaining, % of DMSO control (lower = more inhibition)",[6],137%
C[C@H](Cc1ccc(O)c(O)c1)[C@@H](C)Cc1ccc(O)c(O)c1,outcome,[1],inactive
same,outcome,[2],inactive
same,outcome,[3],inactive
same,max response,[4],4.03% (inactive)
same,"parasite growth, % of DMSO control",[5],15.1%
same,"parasite growth remaining, % of DMSO control (lower = more inhibition)",[6],17.2%
Oc1ccc(-c2nc(-c3ccc(F)cc3)c(-c3ccncc3)[nH]2)cc1,outcome,[1],inactive
same,outcome,[2],inactive
same,outcome,[3],inactive
same,max response,[4],19.1% (inactive)
same,"parasite growth, % of DMSO control",[5],37%
same,"parasite growth remaining, % of DMSO control (lower = more inhibition)",[6],79.6%
NC(=NCc1ccccc1)NC(=O)c1nc(Cl)c(N)nc1N,outcome,[1],inactive
same,outcome,[2],inactive
same,outcome,[3],inactive
same,Potency,[4],23.5 µM (active)
same,remaining parasite growth % (stronger effect = lower value),[7],-0.258% [at 18.4 µM]
same,"parasite growth, % of DMSO control",[5],103%
same,"parasite growth remaining, % of DMSO control (lower = more inhibition)",[6],98.4%
C[C@@H](N)C1CCC(C(=O)Nc2ccncc2)CC1 (stereo partly drawn),outcome,[1],inactive
same,outcome,[2],inactive
same,outcome,[3],inactive
same,max response,[4],-0.932% (inactive) and 18% (inactive)
same,remaining parasite growth % (stronger effect = lower value),[7],103%
same,"remaining proliferation (% of control), lower = more inhibition",[8],94.3%
same,"parasite growth, % of DMSO control",[5],85.6%
same,"parasite growth remaining, % of DMSO control (lower = more inhibition)",[6],91.5%
O=C(CCc1ccc(O)cc1)c1c(O)cc(O)cc1O,outcome,[1],inactive
same,outcome,[2],inactive
same,outcome,[3],inactive
same,max response,[4],19.3% (inactive)
same,"parasite growth, % of DMSO control",[5],10.4%
same,"parasite growth remaining, % of DMSO control (lower = more inhibition)",[6],96.7%
CC(=O)N1CCN(c2ccc(OC[C@H]3CO[C@](Cn4ccnc4)(c4ccc(Cl)cc4Cl)O3)cc2)CC1,outcome,[1],inactive
same,outcome,[2],inactive
same,outcome,[3],inactive
same,Potency,[9],inactive
same,"parasite growth, % of DMSO control",[5],10.3%
O=C(c1ccccc1)c1ccc2n1CCC2C(=O)O (stereo not drawn),outcome,[1],inactive
same,outcome,[2],inactive
same,outcome,[3],inactive
same,max response,[4],44.1% (inactive) and 46.1% (inactive)
same,"parasite growth, % of DMSO control",[5],67.8%
same,"parasite growth remaining, % of DMSO control (lower = more inhibition)",[6],107%
O=c1c(O)c(-c2ccc(O)cc2O)oc2cc(O)cc(O)c12,outcome,[1],inactive
same,outcome,[2],inactive
same,max response,[4],11.7% (inactive)
same,max response,[10],-9.35% (inactive)
same,Potency,[9],inactive
same,"parasite growth, % of DMSO control",[5],80.8%
same,"parasite growth remaining, % of DMSO control (lower = more inhibition)",[6],71%
O=c1cc(N2CCOCC2)oc2c(-c3ccccc3)cccc12,outcome,[1],inactive
same,outcome,[2],inactive
same,outcome,[3],inactive
same,max response,[4],3.56% (inactive)
same,remaining parasite growth % (stronger effect = lower value),[7],105%
same,"parasite growth, % of DMSO control",[5],51.9%
same,"parasite growth remaining, % of DMSO control (lower = more inhibition)",[6],96%
Cc1cc(O)c2c(c1)C(=O)c1cc(O)cc(O)c1C2=O,outcome,[1],inactive
same,outcome,[2],inactive
same,outcome,[3],inactive
same,max response,[4],14.5% (inactive)
same,Potency,[10],44.7 µM (active)
same,Potency,[9],31.6 µM (active)
O=C1NC(=O)C(c2ccccc2[N+](=O)[O-])=C1Nc1ccc(O)c(Cl)c1,outcome,[1],inactive
same,outcome,[2],inactive
same,outcome,[3],inactive
same,"parasite growth, % of DMSO control",[5],68.6%
same,"parasite growth remaining, % of DMSO control (lower = more inhibition)",[6],87.1%
O=c1ccc2ccc(O)c(O)c2o1,outcome,[1],inactive
same,outcome,[2],inactive
same,outcome,[3],inactive
same,"parasite growth, % of DMSO control",[5],169%
same,"parasite growth remaining, % of DMSO control (lower = more inhibition)",[6],34.2%
CC(=O)O[C@H]1C(=O)[C@@]2(C)C([C@H](OC(=O)c3ccccc3)[C@]3(O)C[C@H](OC(=O)[C@H](O)[C@@H](NC(=O)c4ccccc4)c4ccccc4)C(C)=C1C3(C)C)[C@]1(OC(C)=O)CO[C@@H]1C[C@@H]2O (stereo partly drawn),outcome,[1],inactive
same,outcome,[2],inactive
same,outcome,[3],inactive
same,"parasite growth, % of DMSO control",[5],5.85%
same,"parasite growth remaining, % of DMSO control (lower = more inhibition)",[6],14.4%
Cc1cccc(C#Cc2ccccc2)n1,outcome,[1],inactive
same,outcome,[2],inactive
same,outcome,[3],inactive
same,max response,[4],7.87% (inactive)
same,remaining parasite growth % (stronger effect = lower value),[7],106%
same,"remaining proliferation (% of control), lower = more inhibition",[8],75.6%
same,"parasite growth, % of DMSO control",[5],23.9%
same,"parasite growth remaining, % of DMSO control (lower = more inhibition)",[6],98.6%
Cc1c(OCC(F)(F)F)ccnc1CS(=O)c1nc2ccccc2[nH]1 (stereo not drawn),outcome,[1],inactive
same,outcome,[2],inactive
same,outcome,[3],inactive
COc1ccc2cc([C@H](C)C(=O)O)ccc2c1,outcome,[1],inactive
same,outcome,[2],inactive
same,outcome,[3],inactive
same,max response,[4],18.3% (inactive) and 6.4% (inactive)
same,"parasite growth, % of DMSO control",[5],106%
same,"parasite growth remaining, % of DMSO control (lower = more inhibition)",[6],100%
CC1(C)C(=O)N(CCN2CCC(C(=O)c3ccc(F)cc3)CC2)c2ccccc21,outcome,[1],inactive
same,outcome,[2],inactive
same,outcome,[3],inactive
same,max response,[4],6.71% (inactive)
same,"parasite growth, % of DMSO control",[5],49%
same,"parasite growth remaining, % of DMSO control (lower = more inhibition)",[6],15.4%
COc1cc2c(cc1OC)C1CC(=O)C(CC(C)C)CN1CC2 (stereo not drawn),outcome,[1],inactive
same,outcome,[2],inactive
same,outcome,[3],inactive
same,max response,[4],30.1% (inactive)
same,"parasite growth, % of DMSO control",[5],82.2%
same,"parasite growth remaining, % of DMSO control (lower = more inhibition)",[6],7.77%
CNC[C@H](O)c1ccc(O)c(O)c1,outcome,[1],inactive
same,outcome,[2],inactive
same,outcome,[3],inactive
same,max response,[4],-9.4% (inactive) and 18.5% (inactive)
same,max response,[10],-7.6% (inactive)
same,Potency,[9],inactive
same,"parasite growth, % of DMSO control",[5],61.3% [at 57.5 µM]
same,"parasite growth remaining, % of DMSO control (lower = more inhibition)",[6],70.6% [at 57.5 µM]
CCOC(=O)C(C)Oc1cccc2c(=O)n(CC(=O)Nc3ccc4c(c3)OCCO4)ccc12 (stereo not drawn),outcome,[1],inactive
same,outcome,[2],inactive
same,outcome,[3],inactive
same,max response,[4],9.26% (inactive)
same,remaining parasite growth % (stronger effect = lower value),[7],115%
same,"remaining proliferation (% of control), lower = more inhibition",[8],104%
same,"parasite growth, % of DMSO control",[5],72.1%
same,"parasite growth remaining, % of DMSO control (lower = more inhibition)",[6],92.5%
Cc1nc2n(c(=O)c1CCN1CCC(c3noc4cc(F)ccc34)CC1)CCCC2,max response,[4],9.32% (inactive)
O=C(O)c1cccnc1Nc1cccc(C(F)(F)F)c1,outcome,[1],inactive
same,outcome,[2],inactive
same,outcome,[3],inactive
same,max response,[4],-9.57% (inactive) and 27.4% (inactive)
same,"parasite growth, % of DMSO control",[5],83.9%
same,"parasite growth remaining, % of DMSO control (lower = more inhibition)",[6],87.2%
